Source: PubChem BioAssay
For part of these data: Potency and affinity values are given separately. Active and inactive are the calls of the source.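 Rule for the calls, unless noted: active = calcium signal cut by more than 3 SD below the full-agonist control yet still positive, in both repeats and the earlier primary screen; inactive = the rest.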

Tests used:
[1] = tested on: TRPC4 beta (transient receptor potential cation channel C4), mouse; assay: TRPC4 cation channel opening, retest – cell-based, Fluo4 calcium, HEK293 TRPC4beta/mu-opioid, duplicates, 10 µM, confirmation (AID 2426;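 active = fluorescence ratio normalized to control raised more than 50% in primary screen plus both repeat runs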); settings: Fluo4 calcium fluorescence, at 10 µM; hits give high values
[2] = tested on: transient receptor potential cation channel C4 beta (TRPC4), mouse; assay: TRPC4 cation channel opening, second retest – cell-based, second round, Fluo4, HEK293 TRPC4beta/mu-opioid, 1 µM, confirmation (AID 2461;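 active = primary screen active and over 50% activation in each of two duplicate runs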); settings: Fluo4 calcium fluorescence, at 1 µM; hits give high values
[3] = tested on: TRPC4 (transient receptor potential cation channel C4 beta), mouse; assay: potentiation of DAMGO EC20 TRPC4 response – cell-based, second round, Fluo-4, HEK293 TRPC4beta/mu-opioid, 1 µM, confirmation (AID 2554;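 active = primary screen hit whose fluorescence ratio, in both repeats, exceeds the weak agonist control mean by 3 SD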); settings: DAMGO EC20, Fluo-4 calcium flux, at 1 µM; hits give high values
[4] = tested on: TRPC4 beta (transient receptor potential cation channel C4), mouse; assay: potentiation of DAMGO EC20 TRPC4 response – cell-based, Fluo-4, HEK293 TRPC4beta/mu-opioid, confirmation (AID 2555;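 active = primary screen hit whose calcium fluorescence ratio, in both repeats, exceeds the weak agonist control mean by 3 SD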); settings: DAMGO EC20, Fluo-4 calcium flux, at 10 µM; hits give high values
[5] = biological target: Short transient receptor potential channel 4 (Mus musculus) (UniProt Q9QUQ5); assay: blockers of DAMGO-evoked TRPC4 calcium flux – cell-based, Fluo4, HEK293 TRPC4beta/mu-opioid, confirmation (AID 2636); settings: at 10 µM; hits give high values
[6] = biological target: Short transient receptor potential channel 4 (Mus musculus) (UniProt Q9QUQ5); assay: blockers of DAMGO-evoked TRPC4 calcium flux – cell-based, second round, Fluo4, HEK293 TRPC4beta/mu-opioid, 1 µM, confirmation (AID 2637;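 active = calcium signal ratio cut to more than 3 SD under the fully stimulated control mean yet still positive, in both repeats and the primary screen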); settings: at 1 µM; hits give high values
[7] = biological target: Short transient receptor potential channel 4 (Mus musculus) (UniProt Q9QUQ5); assay: calcium entry via TRPC4 opening agents – cell-based, HEK293 TRPC4/mu-opioid, Fluo-4 calcium, dose response (AID 434937;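 active = primary screen activator hit with a dose response curve and TRPC4 channel activation at any tested dose; inactive = no activation, no dose response, or not a primary hit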)
[8] = biological target: Short transient receptor potential channel 4 (Mus musculus) (UniProt Q9QUQ5); assay: potentiation of DAMGO-evoked TRPC4 calcium signal – cell-based, HEK293 TRPC4/mu-opioid, Fluo-4 calcium, EC20 DAMGO, dose response (AID 434941;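 active = earlier screen potentiator hit that boosts the TRPC4 ion channel at some dose, with a dose response; inactive = no potentiation, no dose response, or not a prior hit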;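 note: calcium entry triggered by an EC20 dose of DAMGO at the co-expressed mu-opioid receptor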)
[9] = biological target: Short transient receptor potential channel 4 (Mus musculus) (UniProt Q9QUQ5); assay: block of DAMGO-driven TRPC4 calcium entry – cell-based, HEK293 TRPC4/mu-opioid, Fluo-4 calcium, dose response (AID 434942;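 active = primary screen inhibitor hit that blocks the TRPC4 channel at some tested dose, yielding a dose curve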)
[10] = biological target: Short transient receptor potential channel 6 (Mus musculus) (UniProt Q61143); assay: TRPC6 blockade by TRPC4 inhibitor hits – cell-based, HEK293, membrane potential dye, duplicate, selectivity assay for TRPC4 inhibitor project, confirmation (AID 434948;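 active = active in primary screen and both duplicates, each dropping signal beyond three positive-control SD with fluorescence still positive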); settings: HEK293 TRPC6, membrane potential dye fluorescence, at 10 µM, stimulated with maximal-effect acetylcholine; hits give high values
[11] = biological target: Short transient receptor potential channel 6 (Mus musculus) (UniProt Q61143); assay: TRPC6 opening by TRPC4 activator hits – cell-based, HEK293, membrane potential dye, duplicate, selectivity assay for TRPC4 activator project, confirmation (AID 434950;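 active = membrane potential signal rise above negative control mean plus 3 SD in both duplicates, also active in the earlier TRPC4 screen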); settings: HEK293 TRPC6, membrane potential fluorescence, at 10 µM; activation: hits give high values; outcome: activation
[12] = biological target: Short transient receptor potential channel 6 (Mus musculus) (UniProt Q61143); assay: positive modulators of mouse TRPC6 channel – HEK293 cells, membrane potential dye, duplicate, selectivity assay for TRPC4 potentiator project, confirmation (AID 434952;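 active = compound raising the membrane signal above positive-control mean plus 3 SD in both repeats, and a primary screen hit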); settings: HEK293 TRPC6, membrane potential dye fluorescence, at 10 µM, maximal acetylcholine added after compound; hits give high values
[13] = biological target: Short transient receptor potential channel 4 (Mus musculus) (UniProt Q9QUQ5); assay: calcium flux activators in TRPC4/5HT1a cells, counter-screen for TRPC4 activator project, cell-based, second counter screen, HEK293 TRPC4/5HT1a, Fluo-4 (AID 434977;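 active = calcium signal rise above buffer-control mean plus 5 SD in both duplicates, and also a hit in the primary screen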); settings: Fluo-4 calcium flux, at 10 µM; hits give high values
[14] = serotonin-gated TRPC4 signal block – cell-based, second counter screen, HEK293 TRPC4/5HT1a, Fluo-4, counter-screen for TRPC4 inhibitor project, confirmation (AID 434978;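 active = primary screen active whose calcium signal fell more than 3 SD beyond the full-serotonin control mean in both duplicate plates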;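 note: serotonin given first at submaximal then at maximal dose after compound preincubation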); settings: Fluo-4 calcium flux, at 10 µM, serotonin added to trigger calcium flux; hits give high values
[15] = tested on: TRPC4 (mouse), co-expressed with 5HT1a in HEK293; assay: enhancement of serotonin-evoked TRPC4 response – cell-based, second counter screen, HEK293 TRPC4/5HT1a, Fluo-4, counter-screen for TRPC4 potentiator project, confirmation (AID 434979;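 active = signal rise over 3 SD above mean of control wells given weak agonist, in both repeats and first screen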); settings: Fluo-4 calcium flux, at 10 µM, serotonin added at its EC20 dose; hits give high values
[16] = nonspecific calcium rise without TRPC4 – cell-based, HEK293 mu-opioid receptor line, counter-screen for TRPC4 activator project, confirmation (AID 449723;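 active = hit in primary screen, with calcium signal over 5 SD above buffer well mean in both duplicates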;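 note: counter screen cells carry the mu-opioid receptor alone and lack TRPC4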); settings: HEK293 mu-opioid cells, Fluo-4 calcium fluorescence, at 10 µM; hits give high values
[17] = nonspecific potentiation of DAMGO calcium response – cell-based, HEK293 mu-opioid receptor line, counter-screen for TRPC4 allosteric potentiator project, confirmation (AID 449724;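 active = calcium signal rise more than 3 SD above the low-dose agonist control mean, in both duplicate plates and the primary screen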); settings: HEK293 mu-opioid receptor cells, Fluo-4 calcium flux, at 10 µM, compound added before EC20 DAMGO stimulus; hits give high values

Measured: potentiation

Chain of Short transient receptor potential channel 6 (Mus musculus) (Q61143 whole entry, looked up): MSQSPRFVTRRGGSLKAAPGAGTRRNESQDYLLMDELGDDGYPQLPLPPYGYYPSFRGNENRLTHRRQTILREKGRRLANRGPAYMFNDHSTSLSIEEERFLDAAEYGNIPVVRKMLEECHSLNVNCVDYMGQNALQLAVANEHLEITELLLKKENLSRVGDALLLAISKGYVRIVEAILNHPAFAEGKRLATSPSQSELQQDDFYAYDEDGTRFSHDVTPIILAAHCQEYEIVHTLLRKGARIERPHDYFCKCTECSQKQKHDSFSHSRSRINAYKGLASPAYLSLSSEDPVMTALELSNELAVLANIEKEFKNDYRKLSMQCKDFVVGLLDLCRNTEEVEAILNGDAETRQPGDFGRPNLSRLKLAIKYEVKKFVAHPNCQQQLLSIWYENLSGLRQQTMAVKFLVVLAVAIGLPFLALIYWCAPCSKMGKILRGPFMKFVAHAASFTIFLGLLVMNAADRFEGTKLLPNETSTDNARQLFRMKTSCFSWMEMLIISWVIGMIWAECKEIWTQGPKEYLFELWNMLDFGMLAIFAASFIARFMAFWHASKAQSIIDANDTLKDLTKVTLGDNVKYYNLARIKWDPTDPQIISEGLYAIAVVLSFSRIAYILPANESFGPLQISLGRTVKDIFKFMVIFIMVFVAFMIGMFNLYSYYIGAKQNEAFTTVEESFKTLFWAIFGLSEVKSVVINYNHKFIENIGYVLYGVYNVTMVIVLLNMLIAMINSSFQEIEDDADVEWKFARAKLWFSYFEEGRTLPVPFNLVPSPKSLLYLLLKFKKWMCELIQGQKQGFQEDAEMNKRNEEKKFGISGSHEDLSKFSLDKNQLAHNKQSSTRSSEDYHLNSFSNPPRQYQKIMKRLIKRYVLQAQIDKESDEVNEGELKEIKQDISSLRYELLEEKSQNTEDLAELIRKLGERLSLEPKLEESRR
Chain of Short transient receptor potential channel 4 (Mus musculus) (Q9QUQ5 whole entry, looked up): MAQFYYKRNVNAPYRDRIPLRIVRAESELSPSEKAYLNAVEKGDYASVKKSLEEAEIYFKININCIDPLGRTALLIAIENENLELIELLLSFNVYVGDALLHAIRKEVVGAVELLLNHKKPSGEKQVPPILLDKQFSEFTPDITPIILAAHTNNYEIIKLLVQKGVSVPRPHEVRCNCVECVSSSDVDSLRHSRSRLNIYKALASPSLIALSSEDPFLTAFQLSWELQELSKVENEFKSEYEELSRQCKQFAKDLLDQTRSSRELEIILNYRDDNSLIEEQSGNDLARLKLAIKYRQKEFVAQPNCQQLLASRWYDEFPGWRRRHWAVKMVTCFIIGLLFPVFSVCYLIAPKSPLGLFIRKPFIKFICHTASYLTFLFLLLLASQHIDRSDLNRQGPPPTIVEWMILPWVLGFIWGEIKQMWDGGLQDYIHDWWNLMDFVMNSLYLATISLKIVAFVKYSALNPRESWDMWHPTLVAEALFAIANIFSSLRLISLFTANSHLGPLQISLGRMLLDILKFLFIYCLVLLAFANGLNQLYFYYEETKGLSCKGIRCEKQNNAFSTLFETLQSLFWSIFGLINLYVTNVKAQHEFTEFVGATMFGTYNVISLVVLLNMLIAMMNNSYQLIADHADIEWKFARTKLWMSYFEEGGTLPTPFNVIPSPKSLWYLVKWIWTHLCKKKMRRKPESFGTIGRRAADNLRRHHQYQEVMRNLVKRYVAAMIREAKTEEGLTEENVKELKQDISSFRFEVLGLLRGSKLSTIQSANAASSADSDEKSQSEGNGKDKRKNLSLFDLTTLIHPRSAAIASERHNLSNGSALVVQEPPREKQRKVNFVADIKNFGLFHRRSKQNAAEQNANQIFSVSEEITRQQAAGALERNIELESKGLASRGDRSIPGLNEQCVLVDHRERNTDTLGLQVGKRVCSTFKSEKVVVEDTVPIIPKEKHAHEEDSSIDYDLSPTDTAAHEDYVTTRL

O=C1NC(c2ccccc2)=C(c2nc3ccccc3s2)C(c2ccccc2)N1 (stereo not given)
active: [4] 14% | [15] 24.2%
inactive: all other assays above

CCCn1c(=O)c2sccc2n2c(CCCC(=O)NC3CCN(Cc4ccccc4)CC3)nnc12
active: [4] 7% | [15] 7.99%
inactive: all other assays above

CCN(CCNC(=O)C1CCCN(c2ncnc3c2nc2n3CCCCC2)C1)Cc1ccccc1 (stereo not given)
active: [3] 18% | [4] 10%
inactive: all other assays above

Cc1c(CCOC(=O)c2ccccc2)sc[n+]1CC(=O)c1ccc(Br)cc1
inactive: all assays above

CSc1ncccc1C(=O)OCC(=O)N(CC(C)C)c1c(N)n(Cc2ccccc2)c(=O)[nH]c1=O
inactive: all assays above

CCOC(=O)c1c(NC(=O)COC(=O)CCOc2ccc(OCC)cc2)sc(C(=O)N(C)C)c1C
active: [3] 22% | [4] 32% | [15] 81.1%
inactive: all other assays above

Cc1ccccc1-c1n[nH]c(=S)n1Cc1ccccc1
inactive: all assays above

Cc1cc(Br)cc(C)c1OCCCCN(C)C
active: [3] 23% | [15] 23.5%
inactive: all other assays above

CN1CCN(c2ccc(Cl)cc2NC(=O)CC2OC(=O)c3ccccc32)CC1 (stereo not given)
active: [3] 33% | [4] 33% | [15] 24.4%
inactive: all other assays above

CCOC(=O)C1=C(C)N(c2ccccc2)C(=O)NC1c1cccc([N+](=O)[O-])c1 (stereo not given)
active: [15] 9.17%
inactive: all other assays above

CCn1c(CN2CCN(C(c3ccccc3)c3ccccc3)CC2)nc2c1c(=O)n(C)c(=O)n2C
active: [15] 18.4%
inactive: all other assays above

O=C(NCCc1ccccc1)c1cnc2ccccc2n1
active: [4] 19% | [15] 27.4%
inactive: all other assays above

Cc1cc(S(=O)(=O)NC2CCN(Cc3ccccc3)CC2)c(C)cc1Cl
active: [15] 23.1%
inactive: all other assays above

CC(C)c1ccc(OCc2ccc(C(=O)N3CCCC3)o2)cc1
active: [4] 39%
inactive: all other assays above

CC1CCCCC1NC(=O)c1cc2ccccc2o1 (stereo not given)
active: [4] 46% | [15] 42.2%
inactive: all other assays above
